# The whole screen tested about 5,500 compounds, of which about 2,000 (36%) were called active. Roughly 18% stayed inconclusive and do not appear here. This is one part of the list. A number with no mark means an inactive call. No stated cut-off is given here; in the data, active means normalized growth mostly below about 0.91 (no sharp cut-off); inconclusive means no clear call, values can overlap the other calls; inactive means mostly above about 0.92.
# Test: chemical genetic growth profiling, strain panel (AID 1159580);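 further: tested at 20 µM; growth read once vehicle control cultures reached saturation at 30 °C; 1 = growth at the plate median or of vehicle wells; lower values mean less growth of the strain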
# Settings: S. cerevisiae deletion strains, growth OD
smiles,measurement,setting,value
O=c1cc(-c2ccccc2)oc2cccc(O)c12,normalized growth,"locus YAL021C, strain ccr4, active compounds read low",0.95
same,normalized growth,"locus YAL026C, strain drs2, active compounds read low",0.93
same,normalized growth,"locus YAL030W, strain snc1, active compounds read low",0.972
same,normalized growth,"locus YBL061C, strain skt5, active compounds read low",0.938
same,normalized growth,"locus YBR009C, strain hhf1, active compounds read low",0.969
same,normalized growth,"locus YBR023C, strain chs3, active compounds read low",0.892 (active)
same,normalized growth,"locus YBR171W, strain sec66, active compounds read low",0.952
same,normalized growth,"locus YBR231C, strain swc5, active compounds read low",0.943
same,normalized growth,"locus YBR279W, strain paf1, active compounds read low",0.931 (active)
same,normalized growth,"locus YCL011C, strain gbp2, active compounds read low",0.967
same,normalized growth,"locus YCL016C, strain dcc1, active compounds read low",0.938
same,normalized growth,"locus YCL061C, strain MRC1, active compounds read low",0.969
same,normalized growth,"locus YCL069W, strain vba3, active compounds read low",0.959
same,normalized growth,"locus YCR088W, strain abp1, active compounds read low",0.972
same,normalized growth,"locus YDL005C, strain med2, active compounds read low",0.994
same,normalized growth,"locus YDL040C, strain nat1, active compounds read low",0.961
same,normalized growth,"locus YDR001C, strain nth1, active compounds read low",0.961
same,normalized growth,"locus YDR069C, strain doa4, active compounds read low",0.985
same,normalized growth,"locus YDR137W, strain rgp1, active compounds read low",0.716 (active)
same,normalized growth,"locus YDR159W, strain sac3, active compounds read low",1.03
same,normalized growth,"locus YDR195W, strain ref2",1.37 [resistant] (active)
same,normalized growth,"locus YDR297W, strain sur2, active compounds read low",0.977
same,normalized growth,"locus YDR334W, strain swr1, active compounds read low",0.964
same,normalized growth,"locus YDR335W, strain msn5, active compounds read low",0.968
same,normalized growth,"locus YDR392W, strain spt3, active compounds read low",0.605 (active)
same,normalized growth,"locus YEL003W, strain gim4, active compounds read low",0.981
same,normalized growth,"locus YEL037C, strain rad23, active compounds read low",0.959
same,normalized growth,"locus YEL061C, strain CIN8 (second series), active compounds read low",0.963
same,normalized growth,"locus YER015W, strain faa2, active compounds read low",0.969
same,normalized growth,"locus YER016W, strain bim1, active compounds read low",0.974
same,normalized growth,"locus YER111C, strain swi4, active compounds read low",0.985
same,normalized growth,"locus YER155C, strain BEM2 (second series), active compounds read low",0.506 (active)
same,normalized growth,"locus YFR010W, strain ubp6, active compounds read low",0.959
same,normalized growth,"locus YGL167C, strain pmr1, active compounds read low",0.969
same,normalized growth,"locus YGL173C, strain kem1, active compounds read low",0.946
same,normalized growth,"locus YGL227W, strain vid30, active compounds read low",0.977
same,normalized growth,"locus YGL240W, strain doc1, active compounds read low",0.924
same,normalized growth,"locus YGL253W, strain hxk2, active compounds read low",0.859 (active)
same,normalized growth,"locus YHR013C, strain ard1, active compounds read low",0.897
same,normalized growth,"locus YHR027C, strain rpn1, active compounds read low",0.98
same,normalized growth,"locus YHR030C, strain SLT2, active compounds read low",1.02
same,normalized growth,"locus YHR079C, strain IRE1, active compounds read low",0.992
same,normalized growth,"locus YHR142W, strain chs7, active compounds read low",0.765 (active)
same,normalized growth,"locus YJL092W, strain hpr5, active compounds read low",0.975
same,normalized growth,"locus YJL095W, strain BCK1 (second series), active compounds read low",0.971
same,normalized growth,"locus YJL095W, strain BCK1, active compounds read low",0.995
same,normalized growth,"locus YJL115W, strain asf1, active compounds read low",0.979
same,normalized growth,"locus YJL129C, strain trk1, active compounds read low",0.912
same,normalized growth,"locus YJL154C, strain vps35, active compounds read low",0.981
same,normalized growth,"locus YJL164C, strain tpk1, active compounds read low",0.902 (active)
same,normalized growth,"locus YJL166W, strain qcr8, active compounds read low",0.908
same,normalized growth,"locus YJL187C, strain SWE1, active compounds read low",0.966
same,normalized growth,"locus YJR066W, strain TOR1, active compounds read low",0.923
same,normalized growth,"locus YKL160W, strain elf1, active compounds read low",0.872 (active)
same,normalized growth,"locus YKR026C, strain gcn3, active compounds read low",0.969
same,normalized growth,"locus YKR091W, strain srl3, active compounds read low",0.985
same,normalized growth,"locus YLL001W, strain dnm1, active compounds read low",0.939
same,normalized growth,"locus YLL026W, active compounds read low",0.972
same,normalized growth,"locus YLL041C, strain sdh2, active compounds read low",0.97
same,normalized growth,"locus YLR027C, strain aat2, active compounds read low",0.934
same,normalized growth,"locus YLR113W, strain HOG1, active compounds read low",1.03
same,normalized growth,"locus YLR221C, strain rsa3, active compounds read low",0.883 (active)
same,normalized growth,"locus YLR258W, strain gsy2, active compounds read low",0.961
same,normalized growth,"locus YLR262C, strain YPT6 (second series), active compounds read low",0.78 (active)
same,normalized growth,"locus YLR320W, strain mms22, active compounds read low",0.774 (active)
same,normalized growth,"locus YLR342W, strain FKS1, active compounds read low",0.984
same,normalized growth,"locus YLR357W, strain rsc2, active compounds read low",1.01
same,normalized growth,"locus YLR370C, strain arc18, active compounds read low",0.964
same,normalized growth,"locus YLR384C, strain iki3, active compounds read low",0.976
same,normalized growth,"locus YML120C, strain ndi1, active compounds read low",0.917
same,normalized growth,"locus YMR058W, strain fet3, active compounds read low",0.888 (active)
same,normalized growth,"locus YMR125W, strain sto1, active compounds read low",1
same,normalized growth,"locus YMR129W, active compounds read low",0.979
same,normalized growth,"locus YMR205C, strain PFK2, active compounds read low",0.972
same,normalized growth,"locus YMR231W, strain pep5, active compounds read low",0.986
same,normalized growth,"locus YNL071W, strain lat1, active compounds read low",0.62 (active)
same,normalized growth,"locus YNL183C, strain NPR1, active compounds read low",0.943
same,normalized growth,"locus YNL209W, strain ssb2, active compounds read low",0.978
same,normalized growth,"locus YNL248C, strain rpa49, active compounds read low",0.755 (active)
same,normalized growth,"locus YNL322C, strain KRE1 (second series), active compounds read low",0.996
same,normalized growth,"locus YNR049C, strain mso1, active compounds read low",0.965
same,normalized growth,"locus YOR001W, strain rrp6, active compounds read low",0.911
same,normalized growth,"locus YOR070C, strain gyp1, active compounds read low",0.937
same,normalized growth,"locus YOR080W, strain dia2, active compounds read low",0.982
same,normalized growth,"locus YOR083W, strain WHI5, active compounds read low",0.886 (active)
same,normalized growth,"locus YOR106W, strain vam3, active compounds read low",0.923
same,normalized growth,"locus YOR231W, strain MKK1, active compounds read low",1.01
same,normalized growth,"locus YOR265W, strain rbl2, active compounds read low",0.954
same,normalized growth,"locus YOR270C, strain vph1, active compounds read low",0.66 (active)
same,normalized growth,"locus YOR290C, strain snf2, active compounds read low",0.873
same,normalized growth,"locus YPL051W, strain arl3, active compounds read low",0.853 (active)
same,normalized growth,"locus YPL078C, strain atp4, active compounds read low",0.807 (active)
same,normalized growth,"locus YPL106C, strain sse1, active compounds read low",0.973
same,normalized growth,"locus YPL240C, strain hsp82, active compounds read low",0.974
same,normalized growth,"locus YPL256C, strain CLN2, active compounds read low",1.05
